The source of these data is ChEMBL document CHEMBL1961873, “Compounds: GSK PKIS; Assays: Nanosyn kinase panel” (2012).

For test [1], the target named is Mitogen-activated protein kinase kinase kinase kinase 4 (Homo sapiens) (UniProt O95819). To be noted: at 1 µM.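 Further: reported figure is an averaged inhibition value.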
Test [2] deals with Dual specificity mitogen-activated protein kinase kinase 1 (Homo sapiens) (UniProt Q02750). To be noted: at 0.1 µM.
For test [3] the target is unchanged. To be noted: at 1 µM.
Test [4] has as its target Misshapen-like kinase 1 (Homo sapiens) (UniProt Q8N4C8). To be noted: at 0.1 µM.
Test [5] shares this target. To be noted: at 1 µM.
Test [6] deals with T1, Serine/threonine-protein kinase 4 (Homo sapiens) (UniProt Q13043).
T1 sequence (whole entry): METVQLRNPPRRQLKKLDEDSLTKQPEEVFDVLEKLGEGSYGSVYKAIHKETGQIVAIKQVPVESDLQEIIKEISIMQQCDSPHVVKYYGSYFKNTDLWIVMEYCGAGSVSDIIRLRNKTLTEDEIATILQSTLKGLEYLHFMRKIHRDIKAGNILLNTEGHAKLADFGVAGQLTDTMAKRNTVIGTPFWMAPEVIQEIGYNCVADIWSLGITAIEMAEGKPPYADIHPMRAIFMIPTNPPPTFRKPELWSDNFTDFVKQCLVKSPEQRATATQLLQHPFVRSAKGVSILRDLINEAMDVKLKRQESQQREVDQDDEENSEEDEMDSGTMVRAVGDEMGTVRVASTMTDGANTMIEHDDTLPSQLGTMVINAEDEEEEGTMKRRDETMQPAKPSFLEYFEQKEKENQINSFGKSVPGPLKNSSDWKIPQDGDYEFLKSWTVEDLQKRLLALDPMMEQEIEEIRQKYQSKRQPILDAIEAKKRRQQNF
To be noted: at 0.1 µM.

The target in test [7] is T1, Serine/threonine-protein kinase 4 (Homo sapiens). To be noted: at 1 µM.
Test [8] has as its target T2, Serine/threonine-protein kinase 3 (Homo sapiens) (UniProt Q13188).
T2 sequence (whole entry): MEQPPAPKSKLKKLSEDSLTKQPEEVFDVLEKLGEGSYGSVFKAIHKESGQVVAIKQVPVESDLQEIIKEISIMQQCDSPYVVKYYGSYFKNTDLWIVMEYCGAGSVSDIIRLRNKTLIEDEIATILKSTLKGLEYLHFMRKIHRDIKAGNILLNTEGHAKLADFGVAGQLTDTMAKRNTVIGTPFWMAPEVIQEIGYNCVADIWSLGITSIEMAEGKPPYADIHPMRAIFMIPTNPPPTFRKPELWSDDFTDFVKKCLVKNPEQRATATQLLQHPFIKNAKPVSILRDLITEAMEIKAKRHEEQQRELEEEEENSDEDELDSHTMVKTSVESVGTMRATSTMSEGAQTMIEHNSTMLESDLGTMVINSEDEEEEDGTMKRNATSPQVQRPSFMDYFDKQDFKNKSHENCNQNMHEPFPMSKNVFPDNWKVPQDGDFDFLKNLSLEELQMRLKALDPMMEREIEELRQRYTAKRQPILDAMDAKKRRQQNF
To be noted: at 0.1 µM.

Test [9] has as its target T2, Serine/threonine-protein kinase 3 (Homo sapiens). To be noted: at 1 µM.
Test [10] concerns the target Serine/threonine-protein kinase 26 (Homo sapiens) (UniProt Q9P289). To be noted: at 0.1 µM.

SMILES strings stand for the structures. Values joined by “and” are separate entries in the source; they are usually repeats but may differ in a detail not shown here. Identical values can stand only once.

Serine/threonine-protein kinase 26 (Homo sapiens), sequence (Q9P289 2-416 limits assumed): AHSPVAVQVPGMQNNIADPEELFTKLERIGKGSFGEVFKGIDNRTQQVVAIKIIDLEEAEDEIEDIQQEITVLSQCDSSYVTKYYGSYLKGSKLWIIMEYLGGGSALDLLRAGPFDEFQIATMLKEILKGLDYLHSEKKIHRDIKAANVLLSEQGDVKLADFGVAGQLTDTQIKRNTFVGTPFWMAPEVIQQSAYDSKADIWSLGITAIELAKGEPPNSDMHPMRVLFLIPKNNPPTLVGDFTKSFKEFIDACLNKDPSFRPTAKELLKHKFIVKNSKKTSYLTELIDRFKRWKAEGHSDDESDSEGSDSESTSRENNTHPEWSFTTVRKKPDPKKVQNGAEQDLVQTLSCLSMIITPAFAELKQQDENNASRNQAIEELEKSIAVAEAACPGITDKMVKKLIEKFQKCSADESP
Misshapen-like kinase 1 (Homo sapiens), sequence (Q8N4C8 whole entry, looked up): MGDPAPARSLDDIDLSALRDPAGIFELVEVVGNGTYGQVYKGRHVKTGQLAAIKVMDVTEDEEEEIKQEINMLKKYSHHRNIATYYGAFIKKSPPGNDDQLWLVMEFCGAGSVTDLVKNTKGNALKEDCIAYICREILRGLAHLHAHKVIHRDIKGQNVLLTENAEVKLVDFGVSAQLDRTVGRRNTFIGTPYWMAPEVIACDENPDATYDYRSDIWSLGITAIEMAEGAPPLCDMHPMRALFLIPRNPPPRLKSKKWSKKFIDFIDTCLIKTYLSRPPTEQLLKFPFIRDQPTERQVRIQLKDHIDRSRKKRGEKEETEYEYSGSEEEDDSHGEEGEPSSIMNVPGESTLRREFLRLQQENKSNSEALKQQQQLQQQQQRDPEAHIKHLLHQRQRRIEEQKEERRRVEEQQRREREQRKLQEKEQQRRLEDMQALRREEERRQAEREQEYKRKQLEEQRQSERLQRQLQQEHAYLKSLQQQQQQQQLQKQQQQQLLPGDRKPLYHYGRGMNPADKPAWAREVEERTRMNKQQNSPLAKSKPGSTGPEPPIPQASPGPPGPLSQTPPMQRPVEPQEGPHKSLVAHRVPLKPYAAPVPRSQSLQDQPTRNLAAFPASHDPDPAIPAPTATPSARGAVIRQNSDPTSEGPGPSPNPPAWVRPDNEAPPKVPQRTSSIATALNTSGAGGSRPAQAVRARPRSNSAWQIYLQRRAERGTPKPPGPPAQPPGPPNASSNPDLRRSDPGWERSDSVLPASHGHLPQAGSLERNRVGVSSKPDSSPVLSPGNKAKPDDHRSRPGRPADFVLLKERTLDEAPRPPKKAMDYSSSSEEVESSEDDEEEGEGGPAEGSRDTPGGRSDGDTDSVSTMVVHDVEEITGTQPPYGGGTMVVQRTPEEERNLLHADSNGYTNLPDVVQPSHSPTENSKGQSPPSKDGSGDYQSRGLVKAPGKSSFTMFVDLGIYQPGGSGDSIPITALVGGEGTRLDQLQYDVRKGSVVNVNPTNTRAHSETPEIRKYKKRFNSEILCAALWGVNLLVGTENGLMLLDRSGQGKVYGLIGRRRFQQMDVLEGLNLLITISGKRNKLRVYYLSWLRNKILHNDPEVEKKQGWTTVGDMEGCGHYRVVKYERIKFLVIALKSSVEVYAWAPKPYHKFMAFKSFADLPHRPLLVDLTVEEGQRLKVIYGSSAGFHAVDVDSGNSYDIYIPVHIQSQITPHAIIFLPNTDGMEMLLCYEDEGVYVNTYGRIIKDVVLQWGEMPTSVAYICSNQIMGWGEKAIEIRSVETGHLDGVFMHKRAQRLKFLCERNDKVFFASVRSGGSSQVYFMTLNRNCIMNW
Mitogen-activated protein kinase kinase kinase kinase 4 (Homo sapiens), sequence (O95819 2-1239 limits assumed): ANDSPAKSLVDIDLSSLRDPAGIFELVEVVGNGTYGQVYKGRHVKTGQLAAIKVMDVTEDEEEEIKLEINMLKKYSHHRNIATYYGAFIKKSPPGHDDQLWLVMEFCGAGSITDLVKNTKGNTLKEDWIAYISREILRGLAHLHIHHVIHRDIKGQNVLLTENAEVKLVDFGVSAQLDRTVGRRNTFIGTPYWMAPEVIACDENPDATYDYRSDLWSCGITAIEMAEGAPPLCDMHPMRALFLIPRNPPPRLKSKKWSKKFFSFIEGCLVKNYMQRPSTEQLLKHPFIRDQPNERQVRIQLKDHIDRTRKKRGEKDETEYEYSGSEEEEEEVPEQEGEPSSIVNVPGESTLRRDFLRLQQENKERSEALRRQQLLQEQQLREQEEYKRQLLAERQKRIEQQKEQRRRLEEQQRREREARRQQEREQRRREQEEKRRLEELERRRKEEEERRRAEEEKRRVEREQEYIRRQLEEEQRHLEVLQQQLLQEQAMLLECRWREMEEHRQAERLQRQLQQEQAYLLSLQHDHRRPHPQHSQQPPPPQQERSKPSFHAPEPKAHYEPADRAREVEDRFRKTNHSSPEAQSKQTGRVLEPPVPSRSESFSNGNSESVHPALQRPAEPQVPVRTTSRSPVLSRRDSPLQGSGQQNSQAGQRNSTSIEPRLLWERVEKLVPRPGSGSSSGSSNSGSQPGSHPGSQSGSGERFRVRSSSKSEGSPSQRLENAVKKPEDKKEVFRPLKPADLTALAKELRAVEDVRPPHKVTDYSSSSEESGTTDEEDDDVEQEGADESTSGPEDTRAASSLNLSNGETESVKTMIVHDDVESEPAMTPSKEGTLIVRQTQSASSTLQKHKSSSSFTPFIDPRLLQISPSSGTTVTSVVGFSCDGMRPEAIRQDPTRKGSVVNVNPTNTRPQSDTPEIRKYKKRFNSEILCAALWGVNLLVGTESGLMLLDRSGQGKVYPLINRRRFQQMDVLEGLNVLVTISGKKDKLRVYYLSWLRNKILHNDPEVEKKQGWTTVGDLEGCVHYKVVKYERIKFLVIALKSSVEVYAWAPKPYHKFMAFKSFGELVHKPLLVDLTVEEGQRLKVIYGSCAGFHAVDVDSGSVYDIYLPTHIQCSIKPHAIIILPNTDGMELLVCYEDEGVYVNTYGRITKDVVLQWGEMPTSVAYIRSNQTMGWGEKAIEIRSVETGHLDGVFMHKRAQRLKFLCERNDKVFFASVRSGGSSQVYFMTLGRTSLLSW
Dual specificity mitogen-activated protein kinase kinase 1 (Homo sapiens), sequence (Q02750 whole entry): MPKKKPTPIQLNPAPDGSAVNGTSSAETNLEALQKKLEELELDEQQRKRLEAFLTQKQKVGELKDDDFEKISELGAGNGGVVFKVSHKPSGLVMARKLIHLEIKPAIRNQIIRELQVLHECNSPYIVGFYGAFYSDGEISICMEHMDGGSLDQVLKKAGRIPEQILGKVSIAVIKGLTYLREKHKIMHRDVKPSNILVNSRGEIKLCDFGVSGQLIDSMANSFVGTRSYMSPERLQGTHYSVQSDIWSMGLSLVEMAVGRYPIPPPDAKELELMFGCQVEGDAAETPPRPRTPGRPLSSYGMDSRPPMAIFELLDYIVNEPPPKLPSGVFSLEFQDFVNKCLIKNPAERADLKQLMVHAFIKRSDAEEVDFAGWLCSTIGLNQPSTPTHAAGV

For `COC(=O)Nc1nc2ccc(Oc3ccc(NC(=O)Nc4cc(C(F)(F)F)ccc4F)cc3)cc2s1`, the inhibition (in general, the drop in the measured response relative to a control, in per cent) in test [1] is 8.34%; in test [2], 0.28%; in test [3], 1.52%; in test [4], 2.27%; in test [5], 6.19%; in test [6] it was -0.61%. Further, the inhibition in test [7] is -1.63%; in [8], -0.86%; in [9], -0.3%; in test [10], 0.45%.

For `Nc1ncnc2occ(-c3ccc(NC(=O)Nc4cc(C(F)(F)F)ccc4F)cc3)c12`, the inhibition was 22.3% and 6.15% in test [1]; 1.15% and -1.72% in [2]; 2.3% and 0.44% in test [3]; 6.26% and -2.13% in test [4]; 19.9% and 2.27% in test [5]; 4.27% and -2.54% in [6]. In addition, the inhibition in test [7] is 8.75% and 0.44%; in test [8], 4.42% and -3.89%; in test [9] it was 6.36% and -2.2%; in test [10] it was 0.12% and -0.14%.

In the case of `O=C(Nc1n[nH]c2nnc(-c3cccnc3)cc12)C1CC1`, the inhibition is 20.3% in [1]; 0.74% in test [2]; 3.42% in [3]; 1.29% in test [4]; 13.1% in test [5]; -0.95% in test [6]. For the same compound, the inhibition in test [7] was -0.48%; in test [8], -2.99%; in test [9], -0.37%; in test [10], 0.94%.

As for `OCCCNc1nccc(-c2c(-c3ccc(F)cc3)nn3cc(C(F)(F)F)ccc23)n1`, the inhibition is 21.4% in [1]; 1.92% in [2]; 7.22% in [3]; 5.07% in [4]; 13.3% in [5]; 3.31% in test [6]. The inhibition in test [7] turned out to be 5.88%; in [8], 4.28%; in test [9], 2.96%; in [10], 0.48%.

Turning to `COc1ccc(-c2nn3ncccc3c2-c2ccnc(Nc3ccc(F)c(F)c3)n2)cc1`, the inhibition in test [1] was 16.4%; in [2], 6.07%; in test [3] it was 3.87%; in test [4] it was 9.98%; in test [5], 13.8%; in test [6] it was 6.88%. The inhibition was 11.6% in test [7], 5.53% in [8], 10.2% in test [9] and -0.41% in [10].

Consider `O=C(O[C@H]1CN[C@H](C#Cc2cc3ncnc(Nc4ccc5c(ccn5Cc5cc(F)ccc5F)c4)c3s2)C1)N1CCOCC1`, for which the inhibition was 5.63% in [1]; 5.1% in [2]; 5.26% in test [3]; 5.96% in test [4]; 5.37% in test [5]; 2.68% in test [6]. In addition, the inhibition was 4.43% in [7], 2.54% in [8], 1.92% in test [9] and -1.74% in test [10].

For `Cn1c(-c2nonc2N)nc2cnccc21`, the inhibition in [1] is 26.2%; in test [2], 4.67%; in [3], 4.45%; in [4] it was 5.83%; in test [5], 16.6%; in test [6] it was 3.91%. Further, the inhibition in test [7] was 3.75%; in [8], 4.04%; in test [9], 5.05%; in [10], -0.57%.

As for `COC(=O)Nc1nc2cc(Oc3ccc(NC(=O)Nc4ccccc4)cc3)ccc2[nH]1`, the inhibition is 12.9% in test [1]; 3.88% in test [2]; 2.45% in test [3]; 5.15% in test [4]; 11.3% in test [5]; 3.7% in [6]. For the same compound, the inhibition in [7] was 4.62%; in test [8], 5.39%; in [9], 6.48%; in test [10] it was -0.23%.

Consider `CCS(=O)(=O)c1ccc(OC)c(Nc2ncc(-c3cccc(C(C)=O)c3)o2)c1`, for which the inhibition in test [1] turned out to be 10.2%; in [2] it was 3.55%; in [3], 2.6%; in test [4] it was 3.09%; in [5], 8.97%; in test [6] it was 7.14%. In addition, the inhibition is 13.3% in test [7], 7.18% in test [8], 12.6% in test [9] and -0.19% in test [10].

For `COc1cc(N2CCN(C(C)C)CC2)ccc1Nc1nc(Nc2cccc(F)c2C(=O)O)c2cc[nH]c2n1`, the inhibition was found to be 10.1% in test [1]; 4.86% in test [2]; 2.88% in [3]; 4.85% in test [4]; 9.35% in test [5]; 5.23% in test [6]. For the same compound, the inhibition is 9.21% in test [7], 5.03% in test [8], 9.11% in [9] and -0.64% in test [10].

As to `CC1(C)CC(n2cnc(-c3ccc(F)cc3)c2-c2ccnc(N)n2)CC(C)(C)N1`, the inhibition in [1] was 2.96%; in [2] it was 1.4%; in test [3] it was 1.04%; in test [4], 1.2%; in [5], 4.78%; in test [6] it was -3.13%. Besides, the inhibition was -0.15% in test [7], -0.38% in [8], -1.38% in test [9] and -0.28% in [10].

Take `N#Cc1cccc(Nc2ncc(-c3ccccc3)o2)c1`: the inhibition in test [1] was determined as 23.8%; in test [2], 2.21%; in [3], 2.12%; in test [4] it was 5.1%; in test [5], 19.2%; in test [6], 3%. For the same compound, the inhibition was 5.15% in [7], 4.16% in test [8], 5.23% in [9] and -0.1% in test [10].

In the case of `CN1CCC(C(=O)Nc2n[nH]c3nc(-c4ccc(O)cc4)c(Br)cc23)CC1`, the inhibition in test [1] was 35.4% and 22.5%; in test [2], 6.37% and 2.39%; in test [3], 5.03% and 2.15%; in test [4], 7.75% and 5.32%; in [5], 28.1% and 15.2%; in test [6] it was 6.69% and 1.72%. For the same compound, the inhibition in test [7] is 14.7% and 2.3%; in test [8] it was 6.33% and 2.47%; in test [9] it was 13.2% and 3.69%; in test [10], 1.4% and 1.72%.

Regarding `Cc1nnc(-c2cccc(-c3ccc(C(=O)NCC4CC4)cc3)c2)o1`, the inhibition in test [1] turned out to be 14.1%; in [2] it was 8.77%; in test [3], 4.7%; in test [4], 7.95%; in test [5], 14.7%; in test [6], 8.49%. Moreover, the inhibition in test [7] was 9.93%; in [8], 10.6%; in [9] it was 10.4%; in test [10], -0.42%.

For `CCOc1ccc2c(-c3ccnc(Nc4cc(OC)cc(C(F)(F)F)c4)n3)cnn2n1`, the inhibition in test [1] turned out to be 8.47%; in [2], 0.11%; in test [3] it was 0.8%; in [4] it was 2.19%; in [5] it was 6.36%; in test [6] it was 0.03%. The inhibition in test [7] is 1.83%; in [8] it was -0.19%; in test [9] it was 2.45%; in test [10] it was 1.73%.

Turning to `O=C1Nc2ccccc2/C1=C1\CCc2cc(O)ccc21`, the inhibition in [1] stood at 66.8%; in test [2], 7.68%; in test [3], 9.97%; in test [4], 17.6%; in [5] it was 58.9%; in [6], 20.8%. Also, the inhibition in test [7] was 58.5%; in [8], 15.1%; in [9] it was 52.4%; in test [10], -4.52%.
